Assay results from PubChem BioAssay (NCATS).
Inconclusive results are not listed. Entries that show only a call come without a potency. Active and inactive are the calls of the source. Calls follow the shape of the dose curve; as a rule, active = well fitted curve in the direction sought with a large enough effect; inconclusive = small, poorly fitted or top-dose-only effect, or another doubt; inactive = no such curve, though single readings can be large; an effect the other way counts as inactive or inconclusive.

Legend:
[1] = Quantitative High-Throughput drug screen in 47 multiple myeloma cell lines against the NCATS MIPE library collection: MMM1_PLB cell viability assay (AID 1918976); also: nearly all actives have a fitted effect of over 35% in size; also: potency is read from the fitted curve at half-maximal effect
In short: (§1)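 Cells were exposed to library compounds for 48 hours, after which ATP was measured by CellTiter-Glo. Signal was taken as median relative luminescence units.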

[2] = Quantitative High-Throughput drug screen in 47 multiple myeloma cell lines against the NCATS MIPE library collection: MOLP8_DSMZ cell viability assay (AID 1918977); also: nearly all actives have a fitted effect of over 45% in size; also: potency is read from the fitted curve at half-maximal effect
Description: PI: Beverly A. Mock Ph.D.
Laboratory of Cancer Biology and Genetics,
Center for Cancer Research, National Cancer Institute,
National Institute of Health, Bethesda, Maryland
Drug resistance and disease progression are common in multiple myeloma (MM) patients, underscoring the need for new therapeutic combinations. […] We hypothesized that effective combinations would reduce MYC expression and enhance p16 activity. […] These preclinical data identify potentially useful drug combinations for evaluation in drug-resistant MM and reveal potential mechanisms of combined drug sensitivity.
Described herein is the primary MIPE qHTS used to cherrypick compounds. Validated compounds were then further tested for potential synergistic activiy.
[1] Peat TJ, Gaikwad SM, Dubois W, Gyabaah-Kessie N, Zhang S, Gorjifard S, Phyo Z, Andres M, Hughitt VK, Simpson RM, Miller MA, Girvin AT, Taylor A, Williams D, D'Antonio N, Zhang Y, Rajagopalan A, Flietner E, Wilson K, Zhang X, Shinn P, Klumpp-Thomas C, McKnight C, Itkin Z, Chen L, Kazandijian D, Zhang J, Michalowski AM, Simmons JK, Keats J, Thomas CJ, Mock BA. Drug combinations identified by high-throughput screening promote cell cycle transition and upregulate Smad pathways in myeloma. Cancer Lett. 2023 Aug 1;568:216284. doi: 10.1016/j.canlet.2023.216284. Epub 2023 Jun 24. PMID: 37356470; PMCID: PMC10408729.
SEQUENCE No. (e.g., 1, 2, 3, etc.); […] (e.g., Cells, Incubation, Reagent, etc.); VALUE and DESCRIPTION.
1; Cells; 5 uL; white, solid bottom 1536-well Greiner assay plate.
2; Compounds; 23 nL; Kalypsis pin tool (Wako USA) equipped with a 1536-well pin head to transfer to the assay plates.
3; Incubation; 48 hours; 37C incubation.
4; Reagent;5uL; CellTiter Glo (Promega).
5; Detector; 425V; Luminescence; Viewlux PerkinElmer. […]
1. […] Briefly, the corresponding myeloma cell lines were screened in 1,536-well plates with 500 cells, 5-uL per well for inhibition of cell viability (assessed by measuring ATP levels with CellTiterGlo). […]
5. Signal was measured as median relative luminescence units on a ViewLux (PerkinElmer) multiplate reader. […]

[3] = Quantitative High-Throughput drug screen in 47 multiple myeloma cell lines against the NCATS MIPE library collection: NCIH929_DSMZ cell viability assay (AID 1918978); also: nearly all actives have a fitted effect of over 35% in size; also: potency is read from the fitted curve at half-maximal effect
In short: as §1

[4] = Quantitative High-Throughput drug screen in 47 multiple myeloma cell lines against the NCATS MIPE library collection: MM1R_ATCC cell viability assay (AID 1918981); also: nearly all actives have a fitted effect of over 35% in size; also: potency is read from the fitted curve at half-maximal effect
In short: as §1

[5] = Quantitative High-Throughput drug screen in 47 multiple myeloma cell lines against the NCATS MIPE library collection: LP1_DSMZ cell viability assay (AID 1918982); also: nearly all actives have a fitted effect of over 35% in size; also: potency is read from the fitted curve at half-maximal effect
In short: as §1

[6] = Quantitative High-Throughput drug screen in 47 multiple myeloma cell lines against the NCATS MIPE library collection: KMS21BM_JCRB cell viability assay (AID 1918974); conditions: ATP luminescence, 48 h; also: potency is read from the fitted curve at half-maximal effect
In short: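 Relative luminescence from CellTiter-Glo served as the viability signal, referenced to DMSO-treated (100%) and cell-free medium (0%) controls. Treatment lasted 48 hours at 37C with 500 cells per well.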

[7] = Quantitative High-Throughput drug screen in 47 multiple myeloma cell lines against the NCATS MIPE library collection: KMS26_JCRB cell viability assay (AID 1918975); conditions: KMS26 myeloma cells viability, CellTiter-Glo ATP, 48 h; also: potency is read from the fitted curve at half-maximal effect; nearly all actives have a fitted effect of over 45% in size
In short: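 Viability readout: CellTiter-Glo luminescence following 5 min room-temperature incubation with reagent. Prior exposure: 48 h, 37C, humidified 5% CO2, 500 cells per well.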

[8] = Quantitative High-Throughput drug screen in 47 multiple myeloma cell lines against the NCATS MIPE library collection: MM1S_ATCC cell viability assay (AID 1918980); conditions: MM1S myeloma viability, CellTiter-Glo ATP luminescence, 48 h; also: potency is read from the fitted curve at half-maximal effect; nearly all actives have a fitted effect of over 45% in size
In short: as §1

[9] = Quantitative High-Throughput drug screen in 47 multiple myeloma cell lines against the NCATS MIPE library collection: KMS28PE_JCRB cell viability assay (AID 1918983); conditions: KMS28PE multiple myeloma viability, CellTiter-Glo ATP, 48 h
In short: as §1

[10] = Quantitative High-Throughput drug screen in 47 multiple myeloma cell lines against the NCATS MIPE library collection: OCIMY1_PLB cell viability assay (AID 1918979)
In short: as §1

With `O=C(O)c1nn(Cc2ccc(Cl)cc2Cl)c2ccccc12` the Potency [1] was “inactive”, the Potency [2] was “inactive” and the Potency [3] was “inactive”. The Potency [4] was “inactive” and the Potency [5] was “inactive”.
For `C[C@@H]1C[C@@H]([C@H](O)CC2CC(=O)NC(=O)C2)C(=O)[C@@H](C)C1`, the Potency [6] was 526 nM (active), the Potency [7] was 132 nM (active) and the Potency [1] was 662 nM (active). For the same molecule, the Potency [2] was 296 nM (active), the Potency [3] was 1870 nM (active) and the Potency [8] was 4180 nM (active). For the same molecule, the Potency [4] was 1660 nM (active), the Potency [5] was 118 nM (active) and the Potency [9] was 1180 nM (active).
For `COc1ccc(C(=O)N2CCCC2=O)cc1`, the Potency [2] was “inactive”, the Potency [8] was 296 nM (active) and the Potency [4] was “inactive”.
In the case of `COC(=O)C1=CCCN(C)C1`, the Potency [1] was 1050 nM (active), the Potency [3] was “inactive” and the outcome [10] was “inactive”. For the same molecule, the Potency [4] was “inactive” and the Potency [5] was “inactive”.
